Compounds with a hit are over-represented: about 11% of the library has one in this group of screens.
BAZ2B block: BAZ2B (human) inhibition; Potency, µM (highest dose often 114 µM), actives largely listed as inhibitors; AlphaScreen BAZ2B-H3K14Ac peptide displacement; Q9UIF8; 360,000 compounds, 4.4% hits; note: nearly all actives have a fitted effect of over 60% in size
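BAZ2B (50 nM) with biotin-H3(5-23)K14Ac peptide (50 nM) in PBS pH 7.4, 0.01% Tween-20, preformed 30 min, then compound 30 min at room temperature; top concentration 110uM. AlphaScreen streptavidin donor/nickel chelate acceptor beads (10 ug/mL final), 20 min dark, signal read.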
G9a inh: inhibitors of human histone lysine methyltransferase G9a; Q96KQ7; G9a H3K9 monomethylation, AlphaScreen, 2 h; Potency, µM (series often up to 102 µM), actives largely listed as inhibitors; 350,000 compounds, 8.8% hits; AID 504332; note: nearly all actives have a fitted effect of over 75% in size
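AlphaScreen detection with an anti-monomethyl H3K9 antibody quantified product after a 2 h room-temperature reaction containing 500 nM biotinylated H3K9 peptide, 20 µM SAM and 20 nM enzyme, which had been preincubated 15 min with compound.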
HP1b chromo inh: inhibitors of HP1-beta chromodomain binding to methylated histone tails | AlphaScreen HP1-beta / biotin-H3K9me3 peptide binding | Potency, µM (doses to about 114 µM), actives largely listed as inhibitors | P83916 | 390,000 compounds, 0.56% hits; note: nearly all actives have a fitted effect of over 70% in size
Target sequence (P83916 whole entry, looked up): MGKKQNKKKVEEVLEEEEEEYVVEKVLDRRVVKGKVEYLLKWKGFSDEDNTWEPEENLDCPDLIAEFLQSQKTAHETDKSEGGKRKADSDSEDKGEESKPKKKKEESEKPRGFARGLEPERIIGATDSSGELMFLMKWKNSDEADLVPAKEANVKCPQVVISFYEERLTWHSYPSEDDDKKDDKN
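Compound inhibition of the preformed complex between 50 nM HP1-beta and 50 nM biotinylated H3K9me3 peptide was read by AlphaScreen. Buffer was PBS pH 7.4 with 0.01% Tween-20. Incubations ran 30 min at room temperature, with 10 ug/mL donor/acceptor beads.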
PLK1 PBD block: blocks phosphopeptide binding to human PLK1 polo-box domain. P53350. Plk1 PBD binding of FITC phosphopeptide, fluorescence polarization. Potency, µM, most hits filed as inhibitors. 360,000 compounds, 2.8% hits. AID 720504; note: series mostly up to about 57 µM; nearly all actives have a fitted effect of over 65% in size
JMJD2A Tudor: inhibitors of human JMJD2A Tudor domain; 390,000 compounds, 4.4% hits; O75164; AlphaScreen JMJD2A-Tudor / H3K4me3 peptide binding; AID 504339; Potency, µM (series often up to 114 µM), most hits filed as inhibitors; note: nearly all actives have a fitted effect of over 50% in size
VDR inhibitor: vitamin D3 receptor (human) inhibition; VDR-SRC2-3 peptide fluorescence polarization, 2 h; Potency, µM, usual class: inhibitors; 400,000 compounds, 0.93% hits
Target sequence (P11473 whole entry, looked up): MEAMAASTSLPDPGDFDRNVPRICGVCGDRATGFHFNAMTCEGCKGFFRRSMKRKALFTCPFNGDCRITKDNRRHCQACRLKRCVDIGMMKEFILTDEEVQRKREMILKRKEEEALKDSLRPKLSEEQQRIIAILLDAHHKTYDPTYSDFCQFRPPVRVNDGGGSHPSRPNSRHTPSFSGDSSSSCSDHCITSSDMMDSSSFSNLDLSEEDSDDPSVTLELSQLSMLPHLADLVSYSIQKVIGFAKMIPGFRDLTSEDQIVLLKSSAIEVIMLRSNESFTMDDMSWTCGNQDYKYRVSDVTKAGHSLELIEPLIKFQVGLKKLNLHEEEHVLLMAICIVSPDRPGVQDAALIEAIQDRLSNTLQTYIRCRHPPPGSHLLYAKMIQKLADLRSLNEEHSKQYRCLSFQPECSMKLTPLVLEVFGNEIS
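Signal is fluorescence polarization, reporting how far test compounds block the interaction of VDR with the SRC2-3 coregulator peptide after a 2 h room-temperature incubation.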
A number is an active result; . = inactive; ? = inconclusive; / = no result shown; [ ] = dose if it differs, or a comment. Calls come from the whole dose curve; as a rule, active = well fitted curve in the direction sought with a large enough effect; inconclusive = small, poorly fitted or top-dose-only effect, or another doubt; inactive = no such curve, though single readings can be large; an effect the other way counts as inactive or inconclusive.

SMILES	BAZ2B block	G9a inh	HP1b chromo inh	PLK1 PBD block	JMJD2A Tudor	VDR inhibitor
Cc1ccc(C#N)c(SCc2ccccc2[N+](=O)[O-])n1	.	?	.	.	.	.
Cc1ccnc(Nc2nc(-c3ccc(O)cc3O)cs2)c1	50µM	79µM	.	.	?	.
O=C(c1c(F)c(F)c(F)c(F)c1F)N1CCc2ccccc21	/	/	.	24µM	56µM	?
NC(=O)c1ccc2c(c1)S(=O)(=O)c1ccccc1C2=O	.	.[2.33 µM]	.	.	.	.
CCN(CC)CCNCc1ccc(Br)cc1OCC(=O)NCc1ccccc1	.	50µM	.	.	.	.
CCOC(=O)C1CCCN(C(=S)NC2CCCCC2)C1 (stereo unspecified)	.	.	.	.	.	.
CCOC(=O)CSc1nc2sc(C(=O)O)c(C)c2c(=O)[nH]1	.	79.4µM	.	.	.	.
CC(C)C[C@@]12C(=O)N(c3ccc(Br)cc3)C(=O)N1[C@H](c1ccc(Br)cc1)[C@@H]1C(=O)N(C(C)(C)C)C(=O)[C@@H]12	.	.	.	.	.	.
CCOc1ccc2[nH]c(=O)c(CN(Cc3ccco3)Cc3nnnn3Cc3ccccc3)cc2c1	.	?	.	.	.	.
CC(=O)N1CCC(C(=O)NCCOc2cccc(C)c2)CC1	.	.	.	.	.	.
Clc1ccccc1C1Nc2cccc3cccc(c23)N1	70.8µM	/	?	.	?	?
S=c1[nH]nc(CCc2ccc(Cl)cc2)o1	.	7.1µM	.	.	.	.
Cc1ccc(/C=C/C(=O)N2CCCC(C(N)=O)C2)o1 (stereo unspecified)	.	56.2µM	.	.	.	?
CCOC(=O)C1C(c2ccc(O)c(OC)c2)NC(=S)NC1(O)C(F)(F)F (stereo unspecified)	.	?	.	.	.	.
COC(=O)[C@@H](NC(=O)c1ccc2c(c1)S(=O)(=O)c1ccccc1C2=O)C(C)C	.	.	.	.	.	.
OC(COC(c1ccc(F)cc1)c1ccc(F)cc1)CN1CCc2ccccc2C1 (stereo unspecified)	44.7µM	4.47µM	?	.	17.8µM	.
O=C(Cc1cccs1)N/N=C/c1ccccn1	.	1.4µM	.	.	?	.
CCc1ccc(NC(=O)c2cc3c(=O)n(Cc4cccs4)ccc3nc2C)cc1	.	.	.	/	.	.
CCOC1=C/C(=C/c2c(N)n3nc(S(=O)(=O)CC)sc3nc2=O)C=CC1=O	.	35µM	.	.	.	.
CCOC(=O)C1CCCN(CC(=O)Nc2cccc(C(C)=O)c2)C1 (stereo unspecified)	50µM	18µM	?	.	22µM	.
CN(Cc1ccccc1Cl)C(=O)C1CCC(=O)N(C2CCCCCC2)C1 (stereo unspecified)	.	.[12.7 µM]	.	.	.	.
CC(C)(C)OC(=O)NC(Cc1ccccc1)C(=O)NC1COC2CC(n3ccc(=O)[nH]c3=O)OC12 (stereo unspecified)	/	/	?	/	.	.
COCCNC(=O)C1(C)CCN(Cc2ccc(C(C)C)cc2)C1 (stereo unspecified)	/	/	/	.	/	/
O=C(Cn1c(=O)n(CCCS(=O)(=O)C2CCCCC2)c(=O)c2ccccc21)Nc1ccc(F)c(Cl)c1	.	.	.	/	.	.
CCOC(=O)c1ccc(NC(=S)N(CCCN2CCCCCC2)Cc2ccco2)cc1	.	?	.	.	?	.
SMILES	BAZ2B block	G9a inh	HP1b chromo inh	PLK1 PBD block	JMJD2A Tudor	VDR inhibitor
CCN1C(=O)CC(c2ccccc2)CC1=O	.	.[2.33 µM]	.	.	.	.
CCN(CC)c1ccc(CNS(=O)(=O)c2cc3c(cc2C)NC(=O)CO3)cc1	.	14.1µM	.	/	?	.
O=C(Nc1nc(-c2ccccn2)cs1)C1CC1	50.1µM	.	.	.	56.2µM	.
CCOC(=O)C1CCN(CC(=O)Nc2ccc(OC)c(Cl)c2)CC1	50µM	10µM	?	.	2.8µM	.
CCCCn1c(N2CCC(Cc3ccccc3)CC2)nc2c1c(=O)[nH]c(=O)n2C	?	?	?	.	50.1µM	.
Cc1cc(C(=O)COC(=O)c2cccnc2Cl)c(C)n1CC1CCCO1 (stereo unspecified)	?	?	.	.	.	89µM
CCc1nc(N2CCCC(C)C2)c2oc3ccccc3c2n1 (stereo unspecified)	.	?	.	15µM	20µM	?
COc1ccc(N2CCN(Cc3nc(N)nc(Nc4ccccc4OC)n3)CC2)cc1	28µM	40µM	.	.	56µM	.
O=C(CCc1ccccc1)Nc1ccc(N2CCCCC2)cc1	.	8.91µM	.	.	.	.
Cn1c(CNc2nc(-c3ccccc3)cs2)nnc1SCC(=O)OC1CCCCC1	?	?	?	.	.	.
O=C(C[n+]1cccc2ccccc21)c1ccc([N+](=O)[O-])cc1	.	?	.	?	28µM	?
CCC(C)Sc1nnc(NS(=O)(=O)Cc2ccccc2)s1 (stereo unspecified)	.	32µM	.	.	.	.
COc1cc(CN(CCN(C)C)Cc2ccccc2)ccc1OCc1ccccc1	40µM	32µM	?	.	1µM	.
Cc1ccc(C(=O)Oc2oc(-c3ccccc3)nc2C=Nc2ccc(N(C)C)cc2)cc1	.	.	.	.	.	.
CC1CC(=O)Nc2ccccc2N1S(=O)(=O)c1ccccc1 (stereo unspecified)	.	.	.	27µM	18µM	?
COc1cccc(C(=O)N/N=C(\C)CC(=O)Nc2ccc(N(C)C)cc2)c1	56µM	/	.	.	.	.
Nc1cc(S(=O)(=O)N2CCCCC2)ccc1Oc1ccccc1	/	.	.	.	.	.
CCCCCC(=O)Nc1cc(S(=O)(=O)N2CCCCC2)ccc1N1CCCCC1	/	/	.	.	.	?
C/C(CCN1CCCCc2nc(C)c(C)cc21)=N\O[C@@H](C)c1cn([C@H](CO)Cc2ccccc2)nn1	.	?	/	/	/	/
CC(C)(Oc1ccc(Cl)cc1)C(=O)NCc1ccc(S(N)(=O)=O)cc1	?	44.7µM	.	.	.	.
O=C(CN1C(=O)c2ccccc2C1=O)Nc1ccccc1C(=O)NC1CCCCC1	.	.[12.7 µM]	.	.	.	.
CCC(Sc1nc2ncccc2[nH]1)C(=O)Nc1cccc(OC)c1 (stereo unspecified)	.	.	.	/	.	.
Brc1ccccc1OCCCCN1CCCCC1	.	.	.	.	.	.
Cc1ccc(Cn2nc3n(c2=O)-c2cc(Cl)ccc2OC3)cc1	.	.	.	/	.	.
COc1ccccc1C(=O)Nc1c(C(=O)N(C)c2ccccc2)sc2nc(C)cc(C)c12	.	.	.	/	.	.
Cc1cccc(N2C(=O)N(Cc3ccc(C(C)(C)C)cc3)c3ccccc3S2(=O)=O)c1	.	.	.	/	.	.
COc1ccc(CNC(=O)c2cc(=O)c3cc(C)ccc3o2)cc1	.	.	.	.	.	.
